Sampled rows, rich in hits. Any-hit rate of the full collection: about 1.7%.
TRHR enhancer = TRH receptor (human) allosteric enhancement; TRHR cells, fluo-8 calcium fluorescence, EC20 TRH enhancement; 360,000 compounds, 0.66% hits; P34981; enhancement, % at 2 µM; AID 493056; in the data active = enhancement above about 30%; also: 0% is about no effect
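Enhancer read-out: after compound pinning and an initial kinetic agonist-mode read, an EC20 of TRH (10 nM final) was injected and fluo-8 calcium signal (Ex 480/Em 530) followed at 1 s/cycle for 100 cycles in TRHR-expressing cells.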
KCNH2 3.1 inh = blocks the human KCNH2 3.1 channel isoform. 340,000 compounds, 0.95% hits. activity change, % (tested at about 1.8 µM). AID 720553. U2OS KCNH2 3.1, thallium flux FluxOr; hits give low values;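 active = maximum activity change below -70%; inconclusive = maximum activity change from -70% to -50%; inactive = maximum activity change above -50%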;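 also: thallium influx rate constant from kinetic fluorescence after stimulation buffer; % is scaled to controls: 0 for no effect and ±100 for the full control effect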
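Channel expression came from 3.1 mutant virus (1.77 x 10^8 /mL) applied to suspended U2OS cells for 4 h. Flux was tracked with FluxOr dye plus Red40 quencher, and kinetic rate constants normalized to controls.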
TRHR agonist = agonists of human TRH receptor. TRHR cells, calcium flux fluo-8, FDSS agonist mode. activation, % at 2 µM. 360,000 compounds, 0.18% hits; in the data active = activation above about 30%; also: 0% is about no effect
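Read-out: compound-evoked intracellular calcium rise in TRHR cells, fluo-8 dye, kinetic FDSS fluorescence at 1 s/cycle following a 10-cycle baseline. Cells cultured overnight before dye loading (30 min–1.5 h, RT).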
TRPML1 blocker = blocks the human TRPML1 channel; 390,000 compounds, 0.02% hits; AID 624415; activity change, negative = inhibition, % (concentration not given with the values); TRPML1-inducible cells, Ca2+ dye fluorescence, FDSS; hits give low values; inhibition of EC80 agonist-evoked calcium signal; Q9GZU1; in the data active = activity change below about -50%; inconclusive = between about -30% and that limit;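 also: stimulus is agonist 54-4 at its EC80 concentration; % is scaled to controls: 0 for no effect and ±100 for the full control effect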
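TRPML1-DL cells, Tet-induced overnight (~16 h, 37 °C) at 1,500 cells/well, were loaded with Ca8 no-wash dye plus quencher for 45-90 min at room temperature. Compounds were pinned during FDSS kinetic reading; agonist 54-4 at EC80 (4 uM final) then added.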
hERG WT inh = inhibitors of human wildtype KCNH2 potassium channel. activity change, % at 1.84 µM. AID 720551. 340,000 compounds, 0.37% hits. U2OS, BacMam KCNH2, thallium flux FluxOr; hits give low values;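 active = maximum activity change below -70%; inconclusive = maximum activity change between -70% and -50%; inactive = maximum activity change above -50%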; also: % is scaled to controls: 0 for no effect and ±100 for the full control effect
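U2OS cells transduced with wild-type KCNH2 virus are loaded with FluxOr dye for 45 min, and thallium flux is measured in kinetic reads before and after stimulation buffer. Rate constants are normalized to DMSO controls.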
TRPML1 agonist = agonists of human TRPML1 channel; Q9GZU1; TRPML1-expressing cells, Ca2+ dye fluorescence, FDSS; activation, % (concentration not given with the values); 410,000 compounds, 0.12% hits; AID 624414; in the data active = activation above about 50%; inconclusive = mostly about 30% to 49%; also: 0% is about no effect
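In this qHTS format, compounds were pin-transferred onto Ca8-dye-loaded TRPML1-DL cells induced with Tet overnight, and intracellular Ca2+ fluorescence was recorded kinetically for 110 s after a 10 s baseline. A subsequent 4uM final 54-4 (EC80) addition followed by a second 110 s read served as the antagonist phase.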
Active calls of the source: *; ? = inconclusive; . = no result given.

SMILES | TRHR enhancer | KCNH2 3.1 inh | TRHR agonist | TRPML1 blocker | hERG WT inh | TRPML1 agonist
O=C1CSC(c2ccc([N+](=O)[O-])cc2)N1c1ccccc1 (centres undefined) | -2 | -2 | 0 | 1 | 10 | 1
Cc1ccc(CNC(=O)COCc2cc(-c3ccc4c(c3)OCO4)on2)cc1 | 0 | . | -1 | 15 | . | 1
CCCCCCNCC(=O)N1CCC(Cc2ccccc2)CC1 | 8 | -101* | 1 | -8 | 2 | 1
CC(C(O)c1ccc(O)cc1)N1CCC(Cc2ccccc2)CC1 (centres undefined) | -5 | -88* | 0 | 15 | 53 | 0
CCCOc1ccc(C(=O)CCNC(Cc2c[nH]c3ccccc23)C(=O)O)cc1 (centres undefined) | 1 | 3 | 4 | -10 | 6 | 8
O=C(CCc1nnc2ccc(NCc3ccccc3)nn12)NC1CCCC1 | -1 | -75* | 0 | -11 | -9 | -1
Cc1nc2cc(OC3(C)CCN(Cc4ccc(OC(F)(F)F)cc4)C3)ccc2s1 (centres undefined) | . | . | . | . | . | -1
O=C(/C=C/c1ccc(F)cc1)NC(=S)N1CCOCC1 | 37* | 2 | 0 | -4 | -7 | 0
Nc1c(C=C2C=CC(=O)C=C2)c(=O)nc2sc(CC(=O)N3CCOCC3)nn12 | -12 | 6 | 0 | 24 | -17 | 0
COc1ccc(C(=O)N2CCN(c3ccc(NC(=O)c4cccs4)cc3)CC2)cc1 | 4 | -92* | 0 | 3 | 12 | 1
Cn1nnnc1Sc1ncnc2scc(-c3ccccc3F)c12 | 5 | . | -1 | . | . | .
CN(C)CCCN(C(=O)CCc1ccccc1)c1nc2c(F)cccc2s1 | -3 | -71* | 15 | -2 | -31 | 2
CC(C)C[C@H](N)c1cn([C@@H](CCCCN)C(=O)N2CCNCC2)nn1 | 31* | -7 | 0 | 11 | -14 | 0
CC1C(=O)N(Cc2cn(CCC3OCCCO3)nn2)CCS(=O)(=O)N1Cc1ccc(-c2ccncc2)cc1 (centres undefined) | . | 0 | . | 9 | -9 | 0
COc1ccc(CNCC(O)(c2ccccc2)c2ccc(Cl)cc2)cc1 (centres undefined) | 5 | -72* | 1 | -2 | -22 | 1
COCCCNc1ccnc2c(Cl)cccc12 | 37* | 1 | 1 | -9 | 3 | -1
CCCn1c(=O)c(C(=O)OCC)c(O)c2cc(Br)ccc21 | 32* | . | 0 | 2 | -4 | 2
CCCC(=O)Nc1c(-c2ccccc2)[nH][nH]c1=O | . | . | . | . | . | 0
COc1ccccc1C(=O)Nc1cc2c(cc1C(=O)O)OCCCO2 | 2 | -80* | 0 | -17 | -2 | 0
Cc1ccc(SCC(CC(C)C)N2CCN(C)CCC2=O)cc1 (centres undefined) | . | . | . | -21 | . | 1
CC1CCN(CCCn2c(=S)[nH]c3ccccc3c2=O)CC1 | 6 | -15 | 1 | 8 | 17 | -1
Cc1ccc(C(=O)NC2CCCCC2)cc1S(=O)(=O)N1CCCC1 | -3 | 8 | -1 | 20 | 8 | 1
CCOc1cccc(N2CCN(CCNC(=O)Nc3ccc(C)cc3)CC2)c1C | 1 | -93* | 0 | 3 | 6 | 0
CCOC(=O)C1(CCc2ccccc2)CCN(Cc2cc(OC)c(OC)cc2OC)CC1 | 10 | -99* | 0 | -4 | -11 | 0
COc1ccc(CC(=O)OCC(=O)NC(=O)NC2CCCC2)cc1 | -1 | 7 | -1 | 63 | 5 | 0
C=CCn1c(=N)n(CC(O)COc2ccccc2OC)c2ccccc21 (centres undefined) | 4 | -16 | 0 | -6 | 65 | 0
CCOC(=O)C1(CCc2ccccc2)CCN(Cc2ccc(C(=O)OC)cc2)CC1 | 4 | -114* | 1 | 38 | -108* | 2
CC(C)CN1CCNC(=O)C1CC(=O)NCCc1cnn(-c2ccccc2)c1 (centres undefined) | -3 | -114* | 1 | -5 | 3 | 2
